Laboratory results taken from PubChem BioAssay (Tox21).
A number with no mark means an inactive call. Results filed as inconclusive are left out. A call without a number means that no potency is given here. Calls of active or inactive are those of the source. Unless noted, calls come from the whole dose curve. Square brackets hold non-standard residues; d marks the D form. Peptide text beside a SMILES is read from it. pGlu = O=C1CC[C@@H](C(=O)O)N1

How the values were obtained:
[1] = Nuclear factor erythroid 2-related factor 2/antioxidant responsive element (Nrf2/ARE) small molecule agonists: qHTS cell viability counter screen in human keratinocytes (AID 1919968; active = well fitted curve in the direction sought with a large enough effect in the repeat runs; an effect the other way counts as inactive or inconclusive; note: nearly all actives have a fitted effect of over 55% in size; note: potency is the fitted concentration of half-maximal effect)
Summary of the method: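 KeratinoSens cells (HaCaT keratinocytes stably carrying an ARE-luciferase reporter) were seeded at 1,500 cells/well and rested 5 h at 37 C/5% CO2. They were then exposed to compounds in DMSO for 23 h. Viability was read by CellTiter-Fluor fluorescence after 1 h.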

[2] = Nuclear factor erythroid 2-related factor 2/antioxidant responsive element (Nrf2/ARE) small molecule agonists: luciferase reporter gene qHTS assay in human keratinocytes (AID 1919969); note: nearly all actives have a fitted effect of over 35% in size; note: potency is the fitted concentration of half-maximal effect
[3] = biological target: Gonadotropin-releasing hormone receptor (Homo sapiens) (UniProt P30968); assay: Human gonadotropin-releasing hormone receptor (GnRHR) small molecule agonists, calcium flux assay in GnRHR-HEK293 cells (AID 1920063); note: nearly all actives have a fitted effect of over 35% in size; note: potency is the fitted concentration of half-maximal effect
Summary of the method: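 HEK293 cells stably expressing human GnRHR were plated 18 h at 37 °C, loaded with calcium dye 1 h at 37 °C, then given compound in agonist mode; fluorescence (Ex/Em 480/540) read kinetically for 3 min at 1 s intervals.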

[4] = G protein-coupled receptor (GPCR) small molecule agonists, calcium flux assay: HEK293 wild type cell line counter screen (AID 1920065)
Summary of the method: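 Cells were plated and cultured 18 h at 37 C/5% CO2, then loaded with calcium dye for 1 h at 37 C. Compounds in DMSO were pin-transferred in agonist mode, and fluorescence (Ex/Em 480/540) was read kinetically for 3 min at 1 s intervals.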

[5] = p53 small molecule agonists, cell-based qHTS assay with human liver microsomes: qHTS cell viability counter screen (AID 1963579); note: nearly all actives have a fitted effect of over 45% in size; note: potency is the fitted concentration of half-maximal effect
Summary of the method: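 Cells carrying the p53 response-element beta-lactamase reporter are treated for 16 h at 37 C with test compounds in the presence of human liver microsomes and NADPH (both 0.5 mg/mL final); ATP-based CellTiter-Glo luminescence then reports viability.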

[6] = p53 small molecule agonists, cell-based qHTS assay with rat liver microsomes: qHTS cell viability counter screen (AID 1963580); note: nearly all actives have a fitted effect of over 45% in size
Summary of the method: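 Intracellular ATP, by CellTiter-Glo luminescence, defines viability. HCT-116 p53RE-bla cells, 4,000 per well, were compound-treated in the presence of rat liver microsomes and NADPH for 16 h at 37 C.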

[7] = p53 small molecule agonists, cell-based qHTS assay: qHTS cell viability counter screen (AID 1963581); note: nearly all actives have a fitted effect of over 45% in size; note: potency is the fitted concentration of half-maximal effect
Summary of the method: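 p53RE-bla HCT-116 cells were exposed to compounds for 16 h at 37 C; after the beta-lactamase FRET read in the same wells, CellTiter-Glo was added and luminescence (intracellular ATP) read after 30 min at room temperature.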

[8] = biological target: 5-hydroxytryptamine receptor 2A (Homo sapiens) (UniProt P28223); assay: 5-hydroxytryptamine receptor 2A (HTR2A) small molecule antagonists, cell-based qHTS assay (AID 1963586); note: nearly all actives have a fitted effect of over 45% in size; note: potency is the fitted concentration of half-maximal effect
Summary of the method: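 Antagonist-mode intracellular calcium assay: DOI (4 nM) added after 5 min compound pre-incubation at room temperature to dye-loaded HTR2A-CHO cells. Fluorescence followed for 3 min, sampled every second.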

[9] = biological target: 5-hydroxytryptamine receptor 2A (Homo sapiens) (UniProt P28223); assay: 5-hydroxytryptamine receptor 2A (HTR2A) small molecule agonists, cell-based qHTS assay (AID 1963587); note: nearly all actives have a fitted effect of over 30% in size; note: potency is the fitted concentration of half-maximal effect
Summary of the method: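 Kinetic calcium-flux fluorescence (2 min, 1 sec intervals) after compound addition in agonist mode. HTR2A-CHO cells were cultured 18 h, then dye-loaded 1 h at 37 C.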

[10] = biological target: Muscarinic acetylcholine receptor M1 (Homo sapiens) (UniProt P11229); assay: Cholinergic receptor muscarinic 1 (CHRM1) small molecule antagonists, cell-based qHTS assay (AID 1963588); note: nearly all actives have a fitted effect of over 40% in size
Summary of the method: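 CHRM1-CHO calcium-flux assay, antagonist mode. Cells were seeded 18 h, dye-loaded 1 h at 37 C and given compound for 5 min at RT, then acetylcholine was added at 50nM. FDSS fluorescence was read 3 min; 15 concentrations, three runs.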

[11] = biological target: Muscarinic acetylcholine receptor M1 (Homo sapiens) (UniProt P11229); assay: Cholinergic receptor muscarinic 1 (CHRM1) small molecule agonists, cell-based qHTS assay (AID 1963589); note: nearly all actives have a fitted effect of over 35% in size
Summary of the method: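 CHO cells stably expressing human CHRM1, seeded 18 h at 37 C/5% CO2, dye-loaded 1 h at 37 C, then given compound in agonist mode; intracellular calcium fluorescence read kinetically at 1 s intervals. Fifteen concentrations, three independent runs.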

[12] = cAMP Responsive Elements (CRE) small molecule agonists, cell-based qHTS assay (AID 1963590)
Summary of the method: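 CRE-bla HEK 293T cells in DMEM with 10% dialyzed FBS, NEAA, pyruvate and 25 mM HEPES were plated 18 h at 37 C/5% CO2, then exposed to compounds in DMSO for 3 h before LiveBLAzer B/G FRET substrate addition.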

[13] = cAMP Responsive Elements (CRE) small molecule antagonists, cell-based qHTS assay (AID 1963591; active = well fitted inhibition curve with a large enough effect in the signal ratio in the repeat runs, not every such curve was filed as active; the % refers to the signal ratio)
Summary of the method: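 CRE-bla HEK293T cells were plated 18 h at 37 °C/5% CO2, pinned with compound in DMSO, then stimulated with NKH477 at 0.25 uM final for 3 h. LiveBLAzer B/G FRET substrate was added and plates incubated 2 h at room temperature.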

[14] = biological target: Beta-2 adrenergic receptor (Homo sapiens) (UniProt P07550); assay: Adrenergic beta2 receptor (ADRB2) small molecule antagonists, cell-based qHTS assay (AID 1963592); note: nearly all actives have a fitted effect of over 50% in size; note: potency is the fitted concentration of half-maximal effect
Summary of the method: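 Cells (CHO, stable ADRB2 overexpression) incubated 18-20hr at 37C; compounds added from DMSO; agonist mix (1nM isoproterenol, 100uM IBMX, 25uM Ro-20-1724) added; 0.5hr RT; d2-cAMP and anti-cAMP-cryptate added; 1hr RT; 665/615 nm read.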

[15] = biological target: D(2) dopamine receptor (Homo sapiens) (UniProt P14416); assay: Dopamine D2 receptor (DRD2) small molecule agonists, cell-based qHTS assay (AID 1963594); note: nearly all actives have a fitted effect of over 35% in size
Summary of the method: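 cAMP accumulation in DRD2-HEK293 cells measured by HTRF after 1 h detection; compounds added 10 min before NKH477 (200nM […]) forskolin-analogue stimulation, 30 min at room temperature, with Ro20-1724 present at 0.1 mM final.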

[16] = p53 small molecule agonists, cell-based qHTS assay with human liver microsomes (AID 1963577)
Summary of the method: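 Compounds act here after metabolic activation: human liver microsomes and NADPH, both at 0.5 mg/mL final, were co-added to p53RE-bla cells. Incubation ran 16 h at 37 C, followed by LiveBLAzer detection.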

[17] = p53 small molecule agonists, cell-based qHTS assay with rat liver microsomes (AID 1963578)
Summary of the method: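 Read-out is beta-lactamase reporter fluorescence (LiveBLAzer, 2 h, room temperature, dark) in p53RE-bla cells treated 16 h at 37 C with compound, rat liver microsomes and NADPH, both 0.5 mg/mL final.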

[18] = biological target: D(2) dopamine receptor (Homo sapiens) (UniProt P14416); assay: Dopamine D2 receptor (DRD2) small molecule antagonists, cell-based qHTS assay (AID 1963595; active = well fitted inhibition curve with a large enough effect in the signal ratio in the repeat runs, with a control signal flat; the % refers to the signal ratio; note: potency is the fitted concentration of half-maximal effect)
Summary of the method: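 Human DRD2 antagonist qHTS measuring cAMP by HTRF. The cells are exposed to compound for 10 min, then to NKH477 (200 nM) and quinpirole (12 nM) for 30 min at RT, with Ro20-1724 (0.1 mM) present throughout.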

[19] = biological target: Beta-2 adrenergic receptor (Homo sapiens) (UniProt P07550); assay: Adrenergic beta2 receptor (ADRB2) small molecule agonists, cell-based qHTS assay (AID 1963593);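 note: CHO cells stably overexpressing human ADRB2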
Summary of the method: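 CHO cells stably over-expressing ADRB2 were plated overnight at 37C, then dosed with compounds plus a stimulation mix containing 100uM IBMX and 25uM Ro-20-1724 for 0.5hr at room temperature. cAMP was measured by HTRF competition, 1hr.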

[20] = biological target: KiSS-1 receptor (Homo sapiens) (UniProt Q969F8); assay: Human kisspeptin (KISS1R) small molecule agonists, calcium flux assay in KISS1R-HEK293 cells (AID 1920064; active = well fitted curve in the direction sought with a large enough effect in the repeat runs; an effect the other way counts as inactive or inconclusive)
Summary of the method: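 HEK293 cells stably expressing human KISS1R were plated 18 h at 37 °C, loaded with calcium dye for 1 h at 37 °C, then given compound by pin tool. Fluorescence (Ex/Em 480/540) was read kinetically for 3 min.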

Beta-2 adrenergic receptor (Homo sapiens), sequence (P07550 whole entry, looked up): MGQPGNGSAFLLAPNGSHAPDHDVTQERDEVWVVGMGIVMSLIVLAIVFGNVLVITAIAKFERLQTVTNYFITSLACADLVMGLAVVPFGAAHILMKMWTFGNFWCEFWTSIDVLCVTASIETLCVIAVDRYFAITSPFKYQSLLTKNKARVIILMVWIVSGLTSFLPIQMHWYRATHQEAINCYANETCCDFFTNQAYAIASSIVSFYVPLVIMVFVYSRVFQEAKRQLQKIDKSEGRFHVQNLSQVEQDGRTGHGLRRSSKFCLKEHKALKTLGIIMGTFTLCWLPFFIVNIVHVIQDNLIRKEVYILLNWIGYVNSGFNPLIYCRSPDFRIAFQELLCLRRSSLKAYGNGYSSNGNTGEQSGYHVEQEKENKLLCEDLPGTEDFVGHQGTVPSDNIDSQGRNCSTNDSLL
5-hydroxytryptamine receptor 2A (Homo sapiens), sequence (P28223 whole entry, looked up): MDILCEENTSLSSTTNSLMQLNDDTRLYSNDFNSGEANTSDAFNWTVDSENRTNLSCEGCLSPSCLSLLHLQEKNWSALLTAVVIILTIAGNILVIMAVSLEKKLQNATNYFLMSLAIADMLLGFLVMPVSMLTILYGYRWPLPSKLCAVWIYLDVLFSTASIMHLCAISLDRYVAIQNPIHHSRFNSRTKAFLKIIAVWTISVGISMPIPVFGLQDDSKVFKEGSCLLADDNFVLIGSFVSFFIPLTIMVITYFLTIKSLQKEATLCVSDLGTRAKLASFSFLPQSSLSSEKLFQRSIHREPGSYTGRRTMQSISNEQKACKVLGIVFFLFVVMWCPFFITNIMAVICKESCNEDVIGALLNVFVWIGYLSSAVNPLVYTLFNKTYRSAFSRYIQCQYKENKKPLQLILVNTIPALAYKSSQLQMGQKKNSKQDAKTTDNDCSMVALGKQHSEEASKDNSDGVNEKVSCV
D(2) dopamine receptor (Homo sapiens), sequence (P14416 whole entry, looked up): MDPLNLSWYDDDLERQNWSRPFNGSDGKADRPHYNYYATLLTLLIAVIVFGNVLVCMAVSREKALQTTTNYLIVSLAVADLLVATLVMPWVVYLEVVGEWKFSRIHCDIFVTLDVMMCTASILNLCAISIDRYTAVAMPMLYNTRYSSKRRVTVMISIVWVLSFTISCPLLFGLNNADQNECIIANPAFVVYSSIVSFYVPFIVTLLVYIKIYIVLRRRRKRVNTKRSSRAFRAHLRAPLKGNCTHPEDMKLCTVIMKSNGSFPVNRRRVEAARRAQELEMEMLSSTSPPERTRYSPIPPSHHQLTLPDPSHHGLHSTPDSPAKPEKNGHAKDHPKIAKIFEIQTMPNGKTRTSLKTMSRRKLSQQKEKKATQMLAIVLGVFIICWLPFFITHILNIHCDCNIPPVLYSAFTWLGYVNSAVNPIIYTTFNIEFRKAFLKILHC
Muscarinic acetylcholine receptor M1 (Homo sapiens), sequence (P11229 whole entry, looked up): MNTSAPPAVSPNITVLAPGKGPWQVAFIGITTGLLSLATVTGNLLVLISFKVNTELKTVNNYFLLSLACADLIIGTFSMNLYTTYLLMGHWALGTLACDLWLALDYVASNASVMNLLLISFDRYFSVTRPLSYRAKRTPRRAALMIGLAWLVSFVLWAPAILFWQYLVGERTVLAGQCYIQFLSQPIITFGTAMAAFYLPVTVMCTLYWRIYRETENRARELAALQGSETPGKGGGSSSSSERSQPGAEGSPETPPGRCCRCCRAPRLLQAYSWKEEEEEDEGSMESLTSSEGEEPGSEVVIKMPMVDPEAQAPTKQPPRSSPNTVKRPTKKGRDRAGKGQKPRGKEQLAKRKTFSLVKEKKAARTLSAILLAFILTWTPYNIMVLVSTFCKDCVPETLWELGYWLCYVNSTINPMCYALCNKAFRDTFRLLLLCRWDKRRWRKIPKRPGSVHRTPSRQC
KiSS-1 receptor (Homo sapiens), sequence (Q969F8 whole entry, looked up): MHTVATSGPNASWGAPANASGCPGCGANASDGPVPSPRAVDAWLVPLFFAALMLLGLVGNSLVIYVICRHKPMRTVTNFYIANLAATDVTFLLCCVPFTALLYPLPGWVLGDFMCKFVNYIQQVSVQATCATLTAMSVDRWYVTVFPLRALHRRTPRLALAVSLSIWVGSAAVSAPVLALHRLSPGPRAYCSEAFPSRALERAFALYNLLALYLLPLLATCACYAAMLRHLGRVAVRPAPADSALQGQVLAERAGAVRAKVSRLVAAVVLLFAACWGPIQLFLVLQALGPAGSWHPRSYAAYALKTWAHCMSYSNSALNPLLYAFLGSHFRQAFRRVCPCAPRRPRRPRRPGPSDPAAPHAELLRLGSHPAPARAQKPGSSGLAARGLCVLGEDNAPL
Gonadotropin-releasing hormone receptor (Homo sapiens), sequence (P30968 whole entry, looked up): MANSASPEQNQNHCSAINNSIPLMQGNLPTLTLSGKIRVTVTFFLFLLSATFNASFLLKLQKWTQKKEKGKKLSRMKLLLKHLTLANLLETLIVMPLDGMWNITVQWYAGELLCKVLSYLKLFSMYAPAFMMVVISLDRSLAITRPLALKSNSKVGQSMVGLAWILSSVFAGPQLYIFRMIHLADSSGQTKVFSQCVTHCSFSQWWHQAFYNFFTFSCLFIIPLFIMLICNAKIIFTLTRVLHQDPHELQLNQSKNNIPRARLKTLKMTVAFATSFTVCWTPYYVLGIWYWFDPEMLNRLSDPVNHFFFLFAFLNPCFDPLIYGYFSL

Row | Compound | Potency [1] | Potency [2] | Potency [3] | Potency [4] | Potency [5] | Potency [6] | Potency [7] | Potency [8] | Potency [9] | Potency [10] | Potency [11] | Potency [12] | Potency [13] | Potency [14] | Potency [15] | Potency [16] | Potency [17] | Potency [18] | Potency [19] | Potency [20]
1 | CC(=O)c1ccc([N+](=O)[O-])cc1 | inactive | inactive | inactive | inactive | inactive | inactive | inactive | inactive | inactive | inactive | inactive | inactive | inactive | inactive | inactive |  |  |  |  | 
2 | CNCC(O)c1ccc(O)c(O)c1 (centres undefined) | inactive | inactive | 0.0425 µM (active) | inactive |  | inactive | inactive |  |  |  |  |  |  |  |  | inactive | inactive | 5.31 µM (active) |  | 
3 | c1ccc(C[n+]2cccc3ccccc32)cc1 | inactive | inactive | inactive | inactive | inactive | inactive |  | inactive | inactive | inactive | inactive | inactive | inactive | inactive | inactive |  |  | inactive |  | 
4 | S=C(S)NCCNC(=S)S | inactive | inactive | inactive | inactive | inactive | inactive | inactive | inactive | inactive | inactive | inactive | inactive | inactive | inactive | inactive |  |  |  | inactive | 
5 | CC(=O)OCC(CCn1cnc2cnc(N)nc21)COC(C)=O | inactive | inactive | inactive | inactive | inactive | inactive | inactive |  |  |  |  | inactive | inactive | inactive |  |  |  | inactive | inactive | 
6 | CC1(C)O[C@@H]2C[C@H]3[C@@H]4CCC5=CC(=O)CC[C@]5(C)[C@@]4(F)[C@@H](O)C[C@]3(C)[C@]2(C(=O)CCl)O1 | inactive | inactive | inactive | inactive | inactive | inactive |  |  |  |  |  | inactive |  | inactive | inactive |  | inactive | inactive | inactive | 
7 | C=C(C)C1CC=C(C)C(=O)C1 (centres undefined) | inactive | inactive | inactive | inactive | 32.2 µM (active) | inactive | inactive | inactive | inactive | inactive | inactive | inactive | inactive | inactive | inactive |  |  | inactive | inactive | 
8 | CCCCNC1CC(C)(C)NC(C)(C)C1 | inactive | inactive | inactive | inactive | inactive | inactive | inactive | inactive | inactive | inactive | inactive | inactive | inactive | inactive | inactive | inactive |  | inactive | inactive | 
9 | CC(=O)N(CC(O)CO)c1c(I)c(C(=O)NCCO)c(I)c(C(=O)NCC(O)CO)c1I (centres undefined) | inactive | inactive | inactive | inactive | inactive | inactive | inactive | inactive | inactive | inactive |  | inactive | inactive | inactive |  |  |  | inactive | inactive | 
10 | C[C@]12CCC(=O)C=C1C=C[C@@H]1[C@@H]2CC[C@@]2(C)[C@H]1CC[C@@]21CCC(=O)O1 | inactive | inactive |  | inactive |  | inactive | inactive | inactive | inactive |  | inactive |  |  | inactive |  | inactive | inactive | inactive | inactive | inactive
11 | COc1cc(C(C)=O)ccc1OCCCN1CCC(c2noc3cc(F)ccc23)CC1 | inactive | inactive | inactive | inactive |  | inactive |  |  | inactive |  |  | inactive | inactive |  |  |  |  |  |  | 
12 | COc1cc(/C=C/C(=O)CC(=O)/C=C/c2ccc(O)c(OC)c2)ccc1O | 48.9 µM (active) | 15.4 µM (active) | 39.2 µM (active) |  | 16.3 µM (active) |  | 46.1 µM (active) | inactive | 22 µM (active) | inactive |  |  |  | inactive | inactive |  |  |  |  | 
13 | Cc1cc2cc3c(C)cc(=O)oc3c(C)c2o1 | inactive | inactive | inactive |  | inactive | inactive | inactive |  |  |  |  | inactive | inactive | inactive | inactive |  |  | inactive |  | 
14 | CC(C)COCC(CN(Cc1ccccc1)c1ccccc1)N1CCCC1 (centres undefined) | 26.6 µM (active) | inactive |  | inactive | inactive | inactive | inactive | 6.5 µM (active) | 19 µM (active) | inactive | inactive |  |  | 26.6 µM (active) | inactive | inactive | inactive | 29.8 µM (active) |  | inactive
15 | CCCC(CC)c1ccccc1 (centres undefined) | inactive | inactive |  | inactive |  | inactive | inactive | inactive | inactive | inactive | inactive | inactive | inactive |  | inactive | inactive | inactive | inactive |  | inactive
16 | CC(C)(C)OC(=O)c1ccc(O)cc1 | inactive | 61.1 µM (active) | inactive | inactive |  | inactive | inactive | inactive | inactive |  | inactive | inactive |  |  | inactive |  |  | inactive |  | 
17 | CCNC(=O)[C@@H]1CCCN1C(=O)[C@H](CCCN=C(N)N)NC(=O)[C@H](CC(C)C)NC(=O)CNC(=O)[C@H](Cc1ccc(O)cc1)NC(=O)[C@H](CO)NC(=O)[C@H](Cc1c[nH]c2ccccc12)NC(=O)[C@H](Cc1cnc[nH]1)NC(=O)[C@@H]1CCC(=O)N1 ([pGlu]HWSYGLRP-NHEt) | inactive | inactive |  | inactive | inactive | inactive | inactive |  |  |  |  |  | inactive | inactive | inactive | inactive | inactive | inactive |  | inactive
